Consider 35 molecules from PubChem BioAssay (NCI).

Compounds without any hit were thinned out: in the full panel of roughly 83,000, 20% have a hit.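 Assay: single dose, 48 h. Readout: percent growth (0 = no net growth; negative = cell death). Active: <10.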 Unmarked numbers belong to inactive results. The source made the active and inactive calls.

In the first assay the test system is U251 CNS. Put plainly: NCI-60 one-dose screen, 48 h (100 = growth as untreated, 0 = no growth, -100 = all killed). To be noted: 10 µM unless noted.
Regarding `O=S1(=O)OC(c2ccc(O)c(Cl)c2)(c2ccc(O)c(Cl)c2)c2ccccc21`, the growth was 111%.
`C[C@H](NC(=O)c1c(N)nn2cccnc12)c1cc2cccc(C#Cc3cnn(C)c3)c2c(=O)n1-c1ccccc1`: the growth was 16.7%.
With `Cc1cc(O)cc(-c2c(-c3ccnc(-c4cccnc4)c3)cnn2C)c1`, the growth is 69.3%.
`CN1CCN(CCOc2cc(OC3CCOCC3)c3c(Nc4c(Cl)ccc5c4OCO5)ncnc3c2)CC1`: the growth is 67.3%.

The subject of the next assay is PC-3 prostate. Described as above. To be noted: 10 µM unless noted.
As to `CC(C)(C)c1ccc(Cn2cc(CSc3nc4ccccc4s3)nn2)cc1`, the growth was 96.1%.
Regarding `CCN1CCN(Cc2ccc(Cc3ncc(F)c(-c4cc(F)c5nc(C)n(C(C)C)c5c4)n3)nc2)CC1`, the growth is 38.7%.
Regarding `CC(=O)NCC(=O)N1[C@@H]2CC[C@H]1c1ccc(Nc3ncc(C(F)(F)F)c(NC4CCC4)n3)cc12`, the growth is 57.2% [2.5 µM].
Same read-out and setting: next, `O=C(NOCCO)c1cc(CN2OCCCC2=O)c(F)c(F)c1Nc1ccc(I)cc1F`: 99.3%; `CC(C)CC(=O)Nc1n[nH]c2c1CN(C(=O)C1CCN(C)CC1)C2(C)C`: 16.1%; `Cc1ccc(N)cc1CN1C(=O)c2ccccc2C1=O`: 90.1%.
As for `COCc1c(-c2ccc(NC(=O)Nc3cc(C(F)(F)F)ccc3F)c(F)c2)c2c(N)ncnn2c1CN1CCOCC1`, the growth was -25.4% (active).
Consider `O=C(CNc1nc2ccccc2s1)Nc1ccc(-c2nc3ccccc3s2)cc1`, for which the growth is 95%.
Regarding `N#CC[C@H](C1CCCC1)n1cc(-c2ncnc3[nH]ccc23)cn1`, the growth is 59%.
Turning to `C=CC(=O)Nc1cc2c(Nc3ccc(F)c(Cl)c3)ncnc2cc1C#CC(C)(C)N1CCN(C)CC1`, the growth was -87.4% (active).
For the molecule `CC(=O)C1=C(C)NC(SCc2nnc(-c3ccc(C)cc3)o2)=NC1c1ccc(F)cc1` (stereo not given), the growth is 85.3%.
Turning to `CNC(=O)c1ccc(Nc2ncc(C(F)(F)F)c(NCc3nccnc3N(C)S(C)(=O)=O)n2)cc1`, the growth was 10.5%.
`C/C=C/C=N/NC(=S)Nc1ccccc1`: the growth was 88.2%.
As to `COc1cc(N2CCC(N(C)C)CC2)ccc1Nc1ncc(Cl)c(Nc2ccccc2P(C)(C)=O)n1`, the growth is 26%.
With `CN1CCN(CCCOc2cccc3nc(Nc4ccc(Cl)c(C(F)(F)F)c4)ccc23)CC1`, the growth is 14.6%.
For `C#Cc1cccc(Nc2ncnc3cc(OC)c(OCCCCCCC(=O)NO)cc23)c1`, the growth was 10.4%.
For `Cc1ccc(-n2nc(C(C)(C)C)cc2NC(=O)NCc2cc(F)ccc2Oc2ccc3c(cnn3CCO)c2)cc1`, the growth was 33.5%.
Still for that read-out and setting: the same measure for `Cn1ccnc1C(=O)/C=C/c1ccc(CC(=O)Nc2ccc(Br)cc2)cc1`: 23%; for `Cc1[nH]n(C(N)=S)c(=O)c1N=Nc1ccc(S(=O)(=O)Nc2ccncn2)cc1`: 77.1%; for `Cc1[nH]c(/C=C2\C(=O)Nc3ccc(F)cc32)c(C)c1C(=O)NC[C@H](O)CN1CCOCC1`: 36.2%.
Turning to `Cn1ncc(Cl)c1-c1cc(C(=O)N[C@H](CN)Cc2cccc(F)c2)sc1Cl`, the growth is 9.61% (active).
Consider `Cn1cc(-c2ncnc3ccc(-c4cnc(Cl)c(NS(C)(=O)=O)c4)cc23)c2ccccc21`, for which the growth is 20.1%.
On the same count and under the same terms, next, `O=[N+]([O-])c1cc(Br)cc2c1[nH]c1ccc(Br)cc12`: 60%; `COc1ccc2c(OCc3nnc4ccc(-c5ccccc5)nn34)ccnc2c1`: 96.9% [2.5 µM].
As for `CC(=O)O[C@]1(C)C[C@H](O)[C@]2(O)C=CO[C@H](O[C@@H]3O[C@H](CO)[C@@H](O)[C@H](O)[C@H]3O)[C@@H]21`, the growth is 103%.
Same read-out and setting: next, `COc1cc2cc(NCc3ccc(F)cc3)nc(C)c2cc1OC`: 48.2%; `O=C(Nc1nc2cccc(-c3ccc(CN4CCS(=O)(=O)CC4)cc3)n2n1)C1CC1`: 76.9%; `N#Cc1c(-c2ccc(Cl)cc2)csc1NC(=O)Nc1cccc(C(F)(F)F)c1`: 11.1%.
On to `O=C(c1ccc(/C=C/c2n[nH]c3ccccc23)cc1)N1CCNCC1`, for which the growth was 38.3%.
On to `Cc1cnc(Nc2ccc(OCCN3CCCC3)cc2)nc1Nc1cccc(S(=O)(=O)NC(C)(C)C)c1`, for which the growth was 20%.
With `CO[C@H]1C[C@@H]2CC[C@@H](C)[C@@](O)(O2)C(=O)C(=O)N2CCCC[C@H]2C(=O)O[C@H]([C@H](C)C[C@@H]2CC[C@@H](OCCO)[C@H](OC)C2)CC(=O)[C@H](C)/C=C(\C)[C@@H](O)[C@H](OC)C(=O)[C@H](C)C[C@H](C)\C=C/C=C/C=C/1C`, the growth is 44.3%.
